Reference: PubChem BioAssay AID1963317 (National Center for Advancing Translational Sciences (NCATS), 2024)
Inconclusive results are not listed. Active and inactive are the calls of the source. Calls come from the whole dose curve.

The compounds below were run against Tyrosine-protein kinase ABL1 (Homo sapiens) (UniProt P00519) (assay: ABL1 kinase (ABL1-N-HiBiT) enzymatic inhibition screen - Functional assay). Conditions: luminescence; series mostly up to 57.5 µM.
Text: National Center for Advancing Translational Sciences (NCATS),
National Institute of Health (NIH), Maryland
Discovery and optimization of novel protein-binding ligands underlies many of the methods and applications of biology, drug discovery, clinical diagnostics, and environmental toxicology. Assays for detecting the interaction of, for example, a molecule with a macromolecular target also referred to here as the target of interest (TOI) is dependent on a compatible output technology. Depending on the nature and knowledge surrounding the TOI, whether a receptor, enzyme, regulatory subunit or scaffold, or a sequence-defined nucleic acid folded into a complex tertiary structure, assay strategies can vary widely.
Here we exploit ligand-biased changes in the structural dynamics of the target protein to control reporter alpha complementation allowing a non-competitive, non-functional, non-separation measure of ligand-target interaction.
Using a chemical library of >1,200 compounds enriched for scaffolds known to be associated with the inhibition of firefly luciferase (FLuc) activity (PubChem AIDs 2309) we first illustrate and compare the Structural Dynamics Response (SDR) assay vs. the standard functional FLuc enzyme assay (2). Secondly, we show the specificity and sensitivity of the SDR for the Abelson tyrosine kinase (ABL1) compared to the serine/threonine protein kinase A, using an enriched chemical library of 128 compounds selected, in part, for activity annotated with ABL1 kinase activity using the Pharos database (3).
(1) A. S. Dixon et al., NanoLuc Complementation Reporter Optimized for Accurate Measurement of Protein Interactions in Cells.
Chemistry & Biology, 19, 1060 - 1072 (2012).
(3) K. J. Kelleher et al., Pharos 2023: an integrated resource for the understudied human proteome. Nucleic Acids Res 51, D1405-D1416 (2023).
PROTOCOL TABLE (as described by Inglese J, Shamu CE and Guy RK. 2007)
SEQUENCE No. (e.g., 1, 2, 3, etc.); […] (e.g., C. elegans, Compounds, Incubation, Read, etc.); VALUE and DESCRIPTION.
1. Reagent. Dispense 4 uL ABL1-N-HiBiT enzyme per well at a final enzyme concentration of 10 nM in buffer with 87.5 uM ATP (functional assay) into columns 2-48 of four replicate Greiner 1536-well white, solid bottom high base, medium plates per assay. Dispense respective buffer without enzyme at 4 uL/well in column 1 of assay plates using BioRaptr 2.
2. Compounds. Library compounds added at 23 nL/well by pin transfer. DMSO neutral control and imatinib positive control added at 25 nL/well, transfer by Mosquito dispenser.
3. Incubation. Incubate enzyme and compounds at room temperature for 30 min, protected from light.
4. Reagent. (Functional assay) Transfer 25 nL of abltide peptide substrate to each well of four replicate kinase assay plates with Mosquito dispenser.
5. Incubation. (Functional assay) Kinase enzyme incubated with peptide substrate for 3 h at room temperature, protected from light.
6. Reagent. (Functional assay) Add 4 uL/well of Kinase-Glo Plus reagent (Promega) to kinase activity assay plates, in the presence of ATP.
7. Detector. (Functional assay) Luminescence measured using CCD-based camera (ViewLux) with settings as follows: Exposure, 1 sec; Gain, High; Speed, Slow; Binning, 2X.
Inglese J, Shamu CE and Guy RK, Reporting data from high throughput screening of small molecule libraries, Nature Chemical Biology, 2007, 3(8): 438-441. doi.org/10.1038/nchembio0807-438.

Sequence of Tyrosine-protein kinase ABL1 (Homo sapiens) (P00519 whole entry, looked up): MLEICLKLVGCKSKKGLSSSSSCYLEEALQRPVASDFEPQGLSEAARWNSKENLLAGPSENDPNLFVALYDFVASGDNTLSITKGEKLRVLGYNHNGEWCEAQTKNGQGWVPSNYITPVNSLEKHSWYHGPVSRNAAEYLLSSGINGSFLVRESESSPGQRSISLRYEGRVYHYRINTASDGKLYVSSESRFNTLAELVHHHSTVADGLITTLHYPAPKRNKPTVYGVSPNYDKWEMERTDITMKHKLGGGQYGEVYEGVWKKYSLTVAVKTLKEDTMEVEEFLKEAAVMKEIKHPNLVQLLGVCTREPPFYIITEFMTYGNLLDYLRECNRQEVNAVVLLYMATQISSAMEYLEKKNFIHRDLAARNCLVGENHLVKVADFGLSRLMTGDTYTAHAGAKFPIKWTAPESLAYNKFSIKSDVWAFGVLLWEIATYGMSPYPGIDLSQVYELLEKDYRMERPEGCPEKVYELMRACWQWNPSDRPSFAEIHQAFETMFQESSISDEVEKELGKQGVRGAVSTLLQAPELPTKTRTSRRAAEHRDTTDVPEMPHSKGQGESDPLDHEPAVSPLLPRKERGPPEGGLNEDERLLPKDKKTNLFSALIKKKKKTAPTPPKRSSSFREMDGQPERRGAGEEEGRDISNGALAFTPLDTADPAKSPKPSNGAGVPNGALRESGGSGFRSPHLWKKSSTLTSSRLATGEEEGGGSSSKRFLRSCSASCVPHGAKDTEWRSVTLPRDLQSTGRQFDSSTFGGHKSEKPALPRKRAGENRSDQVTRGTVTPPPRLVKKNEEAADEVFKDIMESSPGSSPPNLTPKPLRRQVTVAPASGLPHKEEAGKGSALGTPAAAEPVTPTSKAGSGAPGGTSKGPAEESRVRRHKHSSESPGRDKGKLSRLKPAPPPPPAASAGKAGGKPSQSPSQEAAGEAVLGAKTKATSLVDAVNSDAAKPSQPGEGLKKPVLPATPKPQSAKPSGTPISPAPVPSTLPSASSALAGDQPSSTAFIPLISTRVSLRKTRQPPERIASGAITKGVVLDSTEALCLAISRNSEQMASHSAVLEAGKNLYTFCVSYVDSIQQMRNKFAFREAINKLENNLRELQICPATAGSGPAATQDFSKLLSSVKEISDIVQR

Compound	outcome
CCNC(=O)C[C@@H]1N=C(c2ccc(Cl)cc2)c2cc(OC)ccc2-n2c(C)nnc21	inactive
N#Cc1cn([C@@H]2O[C@H](CO)[C@H](O)[C@@H]2O)c2ncnc(N)c12	inactive
O=[N+]([O-])O[C@H]1CO[C@H]2[C@@H]1OC[C@H]2O[N+](=O)[O-]	inactive
O=C(NCCCNc1nc(Nc2ccc(N3CCOCC3)cc2)ncc1C1CC1)C1CCC1	inactive
Cc1[nH]nc2ccc(-c3cncc(OC[C@@H](N)Cc4c[nH]c5ccccc45)c3)cc12	inactive
C/C(O)=C(\C#N)C(=O)Nc1cc(Br)ccc1Br	inactive
